Source: PubChem BioAssay (EPA / NIEHS)
Records with an inconclusive call do not appear. The source made the active and inactive calls. The calls were made as follows, unless noted: active = hit-call score of the fitted dose curve at least 0.9, where 1 is the maximum; inactive = score below 0.9.

Legend:
[1] = ATG_NFI_CIS: Attagene CIS-FACTORIAL HepG2 Assay for human Nuclear Factor I (NFI) (AID 2282989); details: HepG2 cis-regulatory reporter, NFI response element transcription; actives raise or lower the signal
Outline: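 Multiplexed cis-reporter system in human HepG2 cells reports native TF activity as reporter mRNA induction 24 h post-dose. Fragments labelled with 6-FAM, HpaI-digested and resolved by capillary electrophoresis; activity fitted both directions versus DMSO.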

[2] = biological target: Myc proto-oncogene protein (Homo sapiens) (UniProt P01106); experiment: ATG_Myc_CIS: Attagene CIS-FACTORIAL HepG2 Assay for human Myelocytomatosis (Myc) Proto-Oncogene Transcription Factor (AID 2282990); details: HepG2, Attagene cis-reporter transcription factor activity; actives raise or lower the signal
Outline: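 HepG2 cells transiently transfected with multiple cis-promoter-driven reporter transcription units, so endogenous TF activity is read. After 24 h compound exposure, reporter mRNA was quantified by RT-PCR, 6-FAM labelling, HpaI digestion and capillary electrophoresis; bidirectional fit versus DMSO.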

[3] = ATG_NRF2_ARE_CIS: Attagene CIS-FACTORIAL HepG2 Assay for human Nuclear Factor Erythroid 2 Related Factor 2 (NFR2) response to Antioxidant Response Elements (ARE) (AID 2282992); details: HepG2 Attagene ARE/NRF2 reporter, transcription factor activity; actives raise or lower the signal
Outline: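 Using transiently transfected HepG2 cells exposed for 24 h, reporter mRNA levels were determined by RT-PCR with fluorescent primer extension and capillary electrophoresis, analysed for gain or loss of signal against DMSO.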

[4] = biological target: Cellular tumor antigen p53 (Homo sapiens) (UniProt P04637); experiment: ATG_p53_CIS: Attagene CIS-FACTORIAL HepG2 Assay for human p53 Transcription Factor (AID 2282994); details: HepG2 p53 cis-element reporter, Attagene mRNA; actives raise or lower the signal
Outline: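 In HepG2 cells, reporter transcription units under cis-regulatory promoters were transiently introduced. Following 24 h treatment, RNA was processed to labelled, digested cDNA fragments read by capillary electrophoresis; fitting was bidirectional versus DMSO.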

[5] = biological target: human Peroxisome Proliferator-activated Receptor alpha (PPARa), PPARA (gene 5465) (UniProt Q07869); experiment: ATG_PPARa_TRANS: Attagene TRANS-FACTORIAL HepG2 Assay for human Peroxisome Proliferator-activated Receptor alpha (PPARa) (AID 2283001; active = hit-call score of the fitted dose curve at least 0.9, where 1 is the maximum)
Outline: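 Exposure: 24 h, transiently transfected HepG2 cells. Endpoint: GAL4-UAS reporter mRNA, RT-PCR with capillary electrophoresis fluorescence. Baseline: DMSO; increases fitted.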

[6] = biological target: human Peroxisome Proliferator-activated Receptor delta (PPARd), PPARD (gene 5467) (UniProt Q03181); experiment: ATG_PPARd_TRANS: Attagene TRANS-FACTORIAL HepG2 Assay for human Peroxisome Proliferator-activated Receptor delta (PPARd) (AID 2283002; active = hit-call score of the fitted dose curve at least 0.9, where 1 is the maximum)
Outline: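 HepG2 cells transiently transfected with multiplexed GAL4-UAS reporter units and exogenous chimeric NR-Gal4 proteins; 24 h compound exposure. Reporter mRNA measured by RT-PCR, 6-FAM labelling, HpaI digestion and capillary electrophoresis; gain of signal versus DMSO.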

[7] = biological target: Peroxisome proliferator-activated receptor gamma (Homo sapiens) (UniProt P37231); experiment: ATG_PPARg_TRANS: Attagene TRANS-FACTORIAL HepG2 Assay for human Peroxisome Proliferator-activated Receptor-gamma (PPARg) (AID 2283007; active = hit-call score of the fitted dose curve at least 0.9, where 1 is the maximum)
Outline: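 Endpoint reflects upward reporter mRNA change versus DMSO controls. Setup: transiently transfected HepG2, GAL4-UAS reporters driven by chimeric NR-Gal4, 24 h incubation, RT-PCR with capillary electrophoresis read-out.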

[8] = biological target: Nuclear receptor subfamily 1 group I member 2 (Homo sapiens) (UniProt O75469); experiment: ATG_PXR_TRANS: Attagene TRANS-FACTORIAL HepG2 Assay for human Pregnane X Receptor (PXR) (AID 2283008; active = hit-call score of the fitted dose curve at least 0.9, where 1 is the maximum)
Outline: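 Multiplexed TRANS reporter panel in HepG2; this component tracks PXR-Gal4-driven reporter mRNA after 24 h dosing, measured by RT-PCR with capillary electrophoresis fluorescence, fitted against DMSO.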

[9] = ATG_Oct_MLP_CIS: Attagene CIS-FACTORIAL HepG2 Assay for human Octamer-Binding Transcription Factor (Oct) (AID 2282993); details: HepG2 Attagene cis-factorial Oct reporter, mRNA; actives raise or lower the signal
Outline: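 After 24 h compound exposure, transfected HepG2 cells were lysed for total RNA; reporter-specific cDNA was PCR-amplified, fluorescently labelled and sized by capillary electrophoresis. Bidirectional curve fitting used DMSO as baseline.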

[10] = biological target: Retinoic acid receptor alpha (Homo sapiens) (UniProt P10276); experiment: ATG_RARa_TRANS: Attagene TRANS-FACTORIAL HepG2 Assay for human Retinoic Acid Receptor alpha (RARa) (AID 2283005; active = hit-call score of the fitted dose curve at least 0.9, where 1 is the maximum)
Outline: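 HepG2 cells transiently transfected with multiple reporter units expressing chimeric RARα-GAL4 fusion, with GAL4-UAS-driven reporters. After 24 h compound exposure, reporter mRNA induction quantified by RT-PCR and capillary electrophoresis with fluorescent labeling; gain-of-signal fitted relative to DMSO control.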

[11] = biological target: human RAR-related Orphan Receptor beta (RORb), RORB (gene 6096) (UniProt Q92753); experiment: ATG_RORb_TRANS: Attagene TRANS-FACTORIAL HepG2 Assay for human RAR-related Orphan Receptor beta (RORb) (AID 2283010; active = hit-call score of the fitted dose curve at least 0.9, where 1 is the maximum)
Outline: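 Multiplexed transcription-factor reporter assay: HepG2 cells transiently carrying NR-Gal4/GAL4-UAS constructs, 24 h treatment, mRNA quantified by RT-PCR plus capillary electrophoresis fluorescence; activity scored as induction over DMSO.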

[12] = ATG_NF_kB_CIS: Attagene CIS-FACTORIAL HepG2 Assay for human Nuclear Factor Kappa B (NF-kB) (AID 2282991); details: HepG2 Attagene cis-factorial NF-kB reporter mRNA; actives raise or lower the signal
Outline: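 Endpoint from a 52-component multiplexed HepG2 reporter panel: cis-regulated transcription units transiently transfected, 24 h dosing, reporter mRNA quantified by RT-PCR and capillary electrophoresis, scored as increase or decrease against DMSO.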

[13] = biological target: human Retinoic Acid Receptor beta (RARb), RARB (gene 5915) (UniProt P10826); experiment: ATG_RARb_TRANS: Attagene TRANS-FACTORIAL HepG2 Assay for human Retinoic Acid Receptor beta (AID 2283004; active = hit-call score of the fitted dose curve at least 0.9, where 1 is the maximum)
Outline: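 Fluorescent capillary-electrophoresis detection of GAL4-UAS reporter mRNA defines the endpoint, with induction over DMSO-treated wells scored as activity. Transiently transfected human hepatoma HepG2 cells expressing exogenous NR–Gal4 proteins are exposed to test chemicals for 24 h.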

[14] = biological target: human Retinoic Acid Receptor gamma (RARg), RARG (gene 5916) (UniProt P13631); experiment: ATG_RARg_TRANS: Attagene TRANS-FACTORIAL HepG2 Assay for human Retinoic Acid Receptor gamma (RARg) (AID 2283009; active = hit-call score of the fitted dose curve at least 0.9, where 1 is the maximum)
Outline: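 Gain-of-signal relative to DMSO is reported from fluorescent capillary electrophoresis of RT-PCR reporter products. These came from HepG2 cells expressing transfected RARg-GAL4 chimeras with UAS reporters, harvested 24 h after dosing.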

Measured: AC50

Chain of Peroxisome proliferator-activated receptor gamma (Homo sapiens) (P37231 whole entry, looked up, the tested form may be a part): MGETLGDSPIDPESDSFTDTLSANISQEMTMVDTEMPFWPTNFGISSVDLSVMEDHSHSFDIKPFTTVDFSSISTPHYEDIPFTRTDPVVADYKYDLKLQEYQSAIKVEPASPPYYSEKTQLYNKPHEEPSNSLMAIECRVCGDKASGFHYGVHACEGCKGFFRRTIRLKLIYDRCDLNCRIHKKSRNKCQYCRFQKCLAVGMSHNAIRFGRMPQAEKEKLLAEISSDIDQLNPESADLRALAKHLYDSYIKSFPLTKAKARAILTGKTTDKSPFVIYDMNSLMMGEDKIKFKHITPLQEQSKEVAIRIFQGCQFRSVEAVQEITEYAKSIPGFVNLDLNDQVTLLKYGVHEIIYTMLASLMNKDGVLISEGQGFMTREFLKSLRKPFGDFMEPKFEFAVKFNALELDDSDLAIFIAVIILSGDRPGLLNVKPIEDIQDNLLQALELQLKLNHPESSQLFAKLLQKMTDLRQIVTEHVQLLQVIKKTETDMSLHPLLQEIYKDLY
Chain of human Peroxisome Proliferator-activated Receptor delta (PPARd), PPARD (gene 5467) (Q03181 whole entry, looked up, the tested form may be a part): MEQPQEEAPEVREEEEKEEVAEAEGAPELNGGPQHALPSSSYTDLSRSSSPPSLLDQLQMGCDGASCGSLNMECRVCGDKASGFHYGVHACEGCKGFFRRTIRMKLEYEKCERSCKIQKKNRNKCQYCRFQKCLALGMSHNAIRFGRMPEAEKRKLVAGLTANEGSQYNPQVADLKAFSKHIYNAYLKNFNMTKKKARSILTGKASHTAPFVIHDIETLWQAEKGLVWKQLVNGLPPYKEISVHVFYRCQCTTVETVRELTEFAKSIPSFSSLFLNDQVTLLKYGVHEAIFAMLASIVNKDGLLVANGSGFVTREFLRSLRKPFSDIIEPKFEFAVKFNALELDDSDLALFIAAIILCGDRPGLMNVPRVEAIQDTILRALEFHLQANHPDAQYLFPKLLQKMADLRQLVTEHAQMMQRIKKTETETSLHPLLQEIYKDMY
Chain of human Retinoic Acid Receptor gamma (RARg), RARG (gene 5916) (P13631 whole entry, looked up, the tested form may be a part): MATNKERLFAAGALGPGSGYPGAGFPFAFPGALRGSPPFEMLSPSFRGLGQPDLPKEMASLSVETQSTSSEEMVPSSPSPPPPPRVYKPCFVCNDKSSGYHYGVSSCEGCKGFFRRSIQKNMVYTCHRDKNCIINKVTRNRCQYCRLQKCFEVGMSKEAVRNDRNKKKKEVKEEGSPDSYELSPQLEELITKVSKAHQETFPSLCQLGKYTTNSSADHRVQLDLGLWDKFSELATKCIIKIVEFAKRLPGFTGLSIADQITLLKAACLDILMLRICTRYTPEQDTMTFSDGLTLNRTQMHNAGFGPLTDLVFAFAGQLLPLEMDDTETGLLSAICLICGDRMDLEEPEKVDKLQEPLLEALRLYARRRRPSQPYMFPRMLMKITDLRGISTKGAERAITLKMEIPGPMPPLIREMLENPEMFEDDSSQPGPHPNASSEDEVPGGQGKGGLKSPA
Chain of human Peroxisome Proliferator-activated Receptor alpha (PPARa), PPARA (gene 5465) (Q07869 whole entry, looked up, the tested form may be a part): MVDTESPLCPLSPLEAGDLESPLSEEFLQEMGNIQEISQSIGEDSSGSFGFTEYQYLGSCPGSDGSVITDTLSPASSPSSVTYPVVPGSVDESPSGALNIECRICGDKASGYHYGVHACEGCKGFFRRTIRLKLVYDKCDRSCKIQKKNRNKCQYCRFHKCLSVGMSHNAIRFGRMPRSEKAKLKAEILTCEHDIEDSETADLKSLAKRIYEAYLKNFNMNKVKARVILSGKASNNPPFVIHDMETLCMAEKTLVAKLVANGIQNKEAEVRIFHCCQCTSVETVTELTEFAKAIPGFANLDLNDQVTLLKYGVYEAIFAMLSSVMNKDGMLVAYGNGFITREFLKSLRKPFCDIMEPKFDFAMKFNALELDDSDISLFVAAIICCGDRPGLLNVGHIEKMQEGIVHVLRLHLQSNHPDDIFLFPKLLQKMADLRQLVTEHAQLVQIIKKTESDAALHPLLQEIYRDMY
Chain of Cellular tumor antigen p53 (Homo sapiens) (P04637 whole entry, looked up, the tested form may be a part): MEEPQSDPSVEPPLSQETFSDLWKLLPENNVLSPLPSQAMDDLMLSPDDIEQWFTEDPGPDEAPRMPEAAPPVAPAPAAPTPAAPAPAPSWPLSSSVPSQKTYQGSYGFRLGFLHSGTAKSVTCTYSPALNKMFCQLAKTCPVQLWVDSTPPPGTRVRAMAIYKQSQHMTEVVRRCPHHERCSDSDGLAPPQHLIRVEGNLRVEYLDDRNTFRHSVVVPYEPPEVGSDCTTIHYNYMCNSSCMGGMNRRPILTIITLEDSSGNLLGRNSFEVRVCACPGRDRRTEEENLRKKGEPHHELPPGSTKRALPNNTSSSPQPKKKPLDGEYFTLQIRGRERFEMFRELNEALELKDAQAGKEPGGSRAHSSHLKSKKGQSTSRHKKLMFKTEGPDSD
Chain of human Retinoic Acid Receptor beta (RARb), RARB (gene 5915) (P10826 whole entry, looked up, the tested form may be a part): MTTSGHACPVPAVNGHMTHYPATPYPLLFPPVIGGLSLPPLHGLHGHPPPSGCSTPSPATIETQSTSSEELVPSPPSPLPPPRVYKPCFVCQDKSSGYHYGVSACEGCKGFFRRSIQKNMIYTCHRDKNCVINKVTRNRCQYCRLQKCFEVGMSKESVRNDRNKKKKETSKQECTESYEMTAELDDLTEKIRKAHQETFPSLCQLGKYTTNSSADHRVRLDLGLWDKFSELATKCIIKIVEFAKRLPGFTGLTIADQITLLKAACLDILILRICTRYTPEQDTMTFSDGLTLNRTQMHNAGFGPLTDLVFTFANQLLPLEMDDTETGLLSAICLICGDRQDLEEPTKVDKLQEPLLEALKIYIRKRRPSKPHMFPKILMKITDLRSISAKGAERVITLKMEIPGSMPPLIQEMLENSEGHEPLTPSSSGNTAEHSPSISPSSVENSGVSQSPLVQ
Chain of Nuclear receptor subfamily 1 group I member 2 (Homo sapiens) (O75469 whole entry, looked up, the tested form may be a part): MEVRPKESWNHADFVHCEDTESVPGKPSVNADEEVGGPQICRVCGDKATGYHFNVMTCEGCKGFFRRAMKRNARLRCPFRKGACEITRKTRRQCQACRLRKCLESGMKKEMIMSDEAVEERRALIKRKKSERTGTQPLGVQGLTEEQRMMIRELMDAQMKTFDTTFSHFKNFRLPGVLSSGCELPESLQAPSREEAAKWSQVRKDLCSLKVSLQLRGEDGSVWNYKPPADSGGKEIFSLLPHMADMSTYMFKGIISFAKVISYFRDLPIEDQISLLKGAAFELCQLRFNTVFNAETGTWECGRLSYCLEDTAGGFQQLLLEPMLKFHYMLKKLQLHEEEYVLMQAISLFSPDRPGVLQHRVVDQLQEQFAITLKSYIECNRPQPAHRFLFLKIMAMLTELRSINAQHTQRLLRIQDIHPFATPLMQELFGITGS
Chain of human RAR-related Orphan Receptor beta (RORb), RORB (gene 6096) (Q92753 whole entry, looked up, the tested form may be a part): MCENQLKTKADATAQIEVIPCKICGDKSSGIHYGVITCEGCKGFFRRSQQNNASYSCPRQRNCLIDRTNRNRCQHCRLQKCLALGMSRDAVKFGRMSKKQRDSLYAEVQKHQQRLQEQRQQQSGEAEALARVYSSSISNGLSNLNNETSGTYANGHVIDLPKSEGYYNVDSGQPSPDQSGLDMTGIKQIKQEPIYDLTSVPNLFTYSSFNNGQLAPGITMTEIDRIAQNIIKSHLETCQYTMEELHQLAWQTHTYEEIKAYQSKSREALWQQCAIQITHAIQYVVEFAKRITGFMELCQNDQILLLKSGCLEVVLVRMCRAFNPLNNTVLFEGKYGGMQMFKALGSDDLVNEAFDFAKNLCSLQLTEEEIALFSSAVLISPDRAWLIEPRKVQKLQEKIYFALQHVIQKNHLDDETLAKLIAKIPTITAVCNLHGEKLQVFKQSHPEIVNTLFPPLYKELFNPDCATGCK
Chain of Myc proto-oncogene protein (Homo sapiens) (P01106 whole entry, looked up): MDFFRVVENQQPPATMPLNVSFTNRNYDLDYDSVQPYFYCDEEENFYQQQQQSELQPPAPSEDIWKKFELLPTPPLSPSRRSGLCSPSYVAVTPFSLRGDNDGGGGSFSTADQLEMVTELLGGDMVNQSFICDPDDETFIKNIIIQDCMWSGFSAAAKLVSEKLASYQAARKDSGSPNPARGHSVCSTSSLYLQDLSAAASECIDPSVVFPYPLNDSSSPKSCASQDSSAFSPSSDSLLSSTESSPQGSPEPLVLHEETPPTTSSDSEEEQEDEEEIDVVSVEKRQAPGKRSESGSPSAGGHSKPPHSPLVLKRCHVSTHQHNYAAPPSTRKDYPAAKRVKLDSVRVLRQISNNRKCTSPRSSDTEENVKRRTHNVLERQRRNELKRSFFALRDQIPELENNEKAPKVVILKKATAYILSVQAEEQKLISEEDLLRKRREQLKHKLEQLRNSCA
Chain of Retinoic acid receptor alpha (Homo sapiens) (P10276 whole entry, looked up, the tested form may be a part): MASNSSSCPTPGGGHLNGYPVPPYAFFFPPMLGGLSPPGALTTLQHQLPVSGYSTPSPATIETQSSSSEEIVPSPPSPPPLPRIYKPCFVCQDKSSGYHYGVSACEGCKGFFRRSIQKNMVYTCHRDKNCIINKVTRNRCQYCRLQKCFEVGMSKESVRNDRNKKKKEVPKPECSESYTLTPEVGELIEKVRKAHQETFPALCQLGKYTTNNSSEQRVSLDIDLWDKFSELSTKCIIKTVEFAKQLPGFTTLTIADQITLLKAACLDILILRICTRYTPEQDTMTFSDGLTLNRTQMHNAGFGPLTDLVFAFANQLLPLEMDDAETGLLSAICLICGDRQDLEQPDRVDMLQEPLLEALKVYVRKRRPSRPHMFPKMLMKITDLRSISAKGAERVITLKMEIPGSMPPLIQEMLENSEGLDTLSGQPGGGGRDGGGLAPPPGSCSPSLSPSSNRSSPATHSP

COC(=O)C=C(C)CCC=C(C)C
inactive: [1] | [2] | [4] | [5] | [6]
active: [3] 36.1 µM | [7] 44.5 µM | [8] 4.9 µM

O=c1[nH]c(=O)c2cn[nH]c2[nH]1
inactive: [1] | [2] | [3] | [9] | [4] | [10] | [7] | [11]

CCCCC1(COC(=O)CCC(=O)O)C(=O)N(c2ccccc2)N(c2ccccc2)C1=O
active: [8] 28 µM
inactive: [1] | [2] | [3] | [9] | [4] | [7]

CC1(C)O[C@@H]2[C@@H](CO[C@@]3(COS(N)(=O)=O)OC(C)(C)O[C@@H]23)O1
inactive: [1] | [12] | [3] | [9] | [4] | [7] | [8]

Clc1ccc(C(c2ccccc2Cl)C(Cl)Cl)cc1 (configuration not stated)
active: [1] 34.7 µM | [12] 100 µM | [3] 52 µM | [9] 26.7 µM | [8] 1.92 µM
inactive: [4] | [5] | [7]

CCCCCCCCSCCO
inactive: [1] | [12] | [9] | [4] | [5] | [6] | [8]
active: [3] 186 µM | [7] 33.8 µM

C=CCN(CC=C)CC=C
inactive: [1] | [2] | [3] | [13] | [8] | [11]

CC=CC=CCOC(=O)C(C)C
active: [3] 27.1 µM | [7] 11.1 µM
inactive: [1] | [9] | [4] | [5] | [8]

CCCCCCCC(=O)OCC(O)CO (configuration not stated)
not listed: [2] | [9] | [11] | [13]
inactive: all other assays above

COC(=O)c1cccnc1
not listed: [2] | [6] | [7] | [8] | [10]
inactive: all other assays above

CC(C)=CCCC(C)CCOC=O (configuration not stated)
inactive: [1] | [12] | [3] | [9] | [4] | [7] | [8]

COc1ccccc1N=Nc1c(S(=O)(=O)O)cc2cc(S(=O)(=O)O)cc(NC(C)=O)c2c1O
not listed: [2] | [6] | [10]
inactive: all other assays above
